Holding throughout (assay): NCI-60 one-dose screen, 48 h (100 = growth as untreated, 0 = no growth, -100 = all killed)
Common to all, as to settings: 10 µM unless noted

In assay [1] the test system is HCT-15 colon.
In assay [2] the test system is HT29 colon.
The subject of assay [3] is SNB-75 CNS.
The subject of assay [4] is SNB-19 CNS.
The subject of assay [5] is U251 CNS.
Assay [6] concerns PC-3 prostate.
Assay [7] deals with SK-MEL-5 melanoma.
Assay [8] relates to UACC-62 melanoma.
Assay [9] has as its system LOX IMVI melanoma.
Assay [10] relates to SK-MEL-28 melanoma.
In assay [11] the test system is SK-MEL-2 melanoma.
Assay [12] relates to EKVX NSCLC.
Assay [13] has as its system SN12C renal.
For assay [14], the system named is UO-31 renal.
Assay [15] deals with TK-10 renal.
The subject of assay [16] is ACHN renal.
Assay [17] deals with CAKI-1 renal.
For assay [18], the system named is A498 renal.
The test system of assay [19] is CCRF-CEM leukemia.
Assay [20] relates to MOLT-4 leukemia.

Compounds without any hit were thinned out: in the full panel of roughly 83,000, 20% have a hit.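 96-well plates, one dose, 48 hours. Percent growth reported; active if below 10.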 A number with no mark means an inactive call. Activity calls are given as the source filed them.

With `COc1ccccc1NCc1cccn1Cc1ccc(F)cc1`, the growth in [1] is 98.3%; in [2], 102%; in [3], 104%; in [4] it was 96%; in assay [5], 98.8%; in assay [6], 97.3%. Also, the growth was 97.4% in assay [7]; 89.8% in assay [8]; 97% in assay [9]; 97.4% in [10]; 106% in [11]; 98% in assay [12]. Besides, the growth in assay [13] was 97.5%; in assay [14], 75.6%; in assay [15], 91.3%; in assay [16], 93.3%; in [17], 94%; in assay [18], 85.9%. Also, the values for the growth in assay [19] and in assay [20] were 91.8% and 94%, respectively.
As for `COc1ccc2[nH]cc(-c3csc4nc(-c5ccccc5)cn34)c2c1`, the growth in [1] was 11.3%; in assay [2] it was -8.92% (active); in assay [3], -4.19% (active); in assay [4], 23.6%; in assay [5] it was 13.6%; in assay [6], 19.4%. Also, the growth in [7] is 47.2%; in assay [8] it was 32.4%; in assay [9] it was -2.73% (active); in assay [10] it was 73.8%; in assay [11], -5.6% (active); in [12] it was 35.8%. The growth is 40.2% in [13]; 33.2% in assay [14]; 75.6% in assay [15]; 38.6% in [16]; 26.3% in [17]; -19.7% (active) in [18]. Further, the growth in [19] is 16.2%; in assay [20] it was 19.7%.
Regarding `C#Cc1nc(C(=O)NCCC(=O)Nc2ccc(NC(=O)c3ccc(/C=C/C(=O)c4nccn4C)cc3)cc2)cs1`, the growth in assay [1] is 16.7%; in assay [2], 2.68% (active); in assay [3], 56.6%; in assay [4], 35.1%; in assay [5] it was 3.44% (active); in [6] it was 42.5%. The growth in assay [7] is 87%; in [8] it was 38.6%; in assay [9], -90.1% (active); in assay [10] it was 84.8%; in assay [11], 100%; in assay [12] it was 65.3%. The growth is 14.4% in assay [13]; 30.7% in assay [14]; 69.9% in assay [15]; -67.5% (active) in [16]; 38.9% in assay [17]; 90.5% in [18]. The growth was -21.2% (active) in assay [19] and 19.9% in assay [20].
Turning to `CCCn1cnc2c(c1=N)C(c1ccc(Cl)cc1)c1sc3c(C)cccc3c1O2` (stereo not given), the growth in assay [1] is 13%; in assay [2] it was 5.11% (active); in assay [3], 26.7%; in [4], 26.5%; in assay [5], 19.4%; in assay [6] it was 6.9% (active). In addition, the growth in assay [7] was 28.7%; in assay [8] it was 5.02% (active); in [9] it was 19.6%; in assay [10], 60.9%; in assay [11], 33.5%; in assay [12], 42.7%. The growth in [13] was 17.9%; in assay [14] it was 32.2%; in [15] it was 93.3%; in assay [16] it was 29.1%; in assay [17], 29.8%; in assay [18] it was -13.1% (active). Also, the growth is 3.96% (active) in [19] and 15.5% in assay [20].
For `CC(c1ccccc1)N1CSc2nc3ncncc3n2C1` (stereo not given), the growth in [1] was 37.3%; in [2], 30.4%; in assay [3] it was 51.5%; in [4], 99.5%; in assay [5] it was 70.6%; in assay [6], 42.4%. Also, the growth in assay [7] is 49.3%; in assay [8], 20.6%; in [9], 10.1%; in assay [10] it was 96.9%; in assay [11], 57.2%; in assay [12], 84.8%. Further, the growth in assay [13] was 68.8%; in assay [14] it was 47.6%; in assay [15], 42.6%; in assay [16] it was 45.2%; in assay [17], 27.2%; in [18], 85.8%. Moreover, the growth is 23.1% in [19] and 18.2% in [20].
As for `Cc1nn(-c2ccccc2)c2ncnc(N/N=C/c3cccc(O)c3)c12`, the growth in [1] is 22.8%; in [2], 81%; in assay [3], 33.2%; in assay [4], 49%; in assay [5], 40.8%; in assay [6] it was 42.6%. For the same molecule, the growth in assay [7] is 30.5%; in [8] it was 32.7%; in assay [9] it was 29%; in [10], 54.2%; in assay [11], 22.6%; in assay [12], 81.6%. Moreover, the growth in assay [13] is 44.4%; in [14] it was 40.7%; in [15] it was 56.4%; in [16], 50.6%; in assay [17], 48.7%; in assay [18] it was 48.2%. The growth in assay [19] is 27%; in assay [20], 22%.
With `C=C(C=O)[C@@H]1CC[C@]2(C)[C@H](C(=O)C=C3[C@H]4C[C@](C)(C(=O)OC)CC[C@]4(C)CC[C@]32C)[C@@]1(C)CCC#N`, the growth in [1] is -45.3% (active); in [2], -5.25% (active); in [3], 66.1%; in assay [4], 30.7%; in [5], 2.98% (active); in [6], 11.2%. In addition, the growth in assay [7] is -88% (active); in assay [8], -19% (active); in assay [9] it was -83.2% (active); in [10] it was -38.3% (active); in assay [11] it was -22.3% (active); in [12], 47.7%. Moreover, the growth in assay [13] is 12.8%; in [14] it was -91.5% (active); in [15], 48.9%; in [16], -12.5% (active); in assay [17] it was 7.53% (active); in [18], 115%. Also, the growth in assay [19] was 10.2%; in [20], 0.0515% (active).
For `O=S(=O)(NCCCNc1nccc(-n2cnc3ccccc32)n1)c1ccc(C(F)(F)F)cc1`, the growth in [1] is 81.8%; in [2] it was 96.3%; in assay [3], 87.2%; in [4], 94.2%; in assay [5], 90.8%; in assay [6], 66.7%. The growth was 58.8% in assay [7]; 62% in assay [8]; 85.6% in assay [9]; 103% in [10]; 97.8% in [11]; 75.1% in assay [12]. Besides, the growth is 85.9% in [13]; 60.7% in assay [14]; 95.7% in assay [15]; 87.1% in [16]; 60.5% in assay [17]; 72.1% in [18]. In addition, the figures for the growth in [19] and in assay [20] were 70.9% and 67%, respectively.

The values are drawn from PubChem BioAssay (NCI).
